PubChem BioAssay (NCI)
This is part of a sample that, as a whole, favours compounds with a hit. Of some 79,000 tested, about 15% had one in any assay. Values without a mark were called inactive. Calls of active or inactive are those of the source. No stated cut-off is given here; in the data, active means growth inhibition above about 70%; inactive means the rest.

Assays:
[1] = NCI Yeast Anticancer Drug Screen. Data for the rad50 strain (AID 155);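 further: 0% = growth of vehicle-only cultures of the same strain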; conditions: S. cerevisiae rad50 strain growth inhibition, hits give high values
Procedure, shortened: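 Compounds were tested on a yeast strain with an engineered DNA damage repair alteration; the reported value is growth inhibition normalised to vehicle treatment.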

[2] = NCI Yeast Anticancer Drug Screen. Data for the mec2-1 strain (AID 157); conditions: S. cerevisiae mec2-1 strain, hits give high values
Procedure, shortened: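 Growth inhibition is read against vehicle-treated controls after compound exposure of the mec2-1 yeast strain, which is defective in DNA damage repair or cell cycle control.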

[3] = NCI Yeast Anticancer Drug Screen. Data for the sgs1 mgt1 strain (AID 161);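 further: 0% = growth of cultures given vehicle only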; conditions: S. cerevisiae sgs1 mgt1 strain, hits give high values
Procedure, shortened: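 Compounds are added to genetically altered yeast, and growth is compared with cultures given vehicle alone to give percent inhibition.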

[4] = NCI Yeast Anticancer Drug Screen. Data for the cln2 rad14 strain (AID 165);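 further: 0% = growth equal to vehicle treated cultures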; conditions: S. cerevisiae cln2 rad14 strain, hits give high values
Procedure, shortened: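 Growth inhibition, relative to vehicle-treated controls, is the read-out. The test organism is a yeast strain with defined genetic alterations, cln2 rad14.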

[5] = NCI Yeast Anticancer Drug Screen. Data for the bub3 strain (AID 167); conditions: S. cerevisiae bub3 mutant strain, hits give high values
Procedure, shortened: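 Growth of a checkpoint-deficient yeast mutant is measured after compound exposure. Values represent inhibition relative to vehicle.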

[6] = NCI Yeast Anticancer Drug Screen. Data for the mlh1 rad18 strain (AID 175); conditions: S. cerevisiae mlh1 rad18 strain growth inhibition, hits give high values
Procedure, shortened: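 Cells of a genetically altered yeast strain, deficient in DNA damage repair, were treated with compound. Their growth was then compared with that of vehicle-treated cultures to give inhibition.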

[7] = at 5.0 µM (retest, dose inferred, filed as 0.5)
[8] = at 50.0 µM (retest, dose inferred, filed as 5.0)

Structure (SMILES)	growth inhibition [1, 7]	growth inhibition [1, 8]	growth inhibition ([1]; at 50.0 µM)	growth inhibition [2, 7]	growth inhibition [2, 8]	growth inhibition ([2]; at 50.0 µM)	growth inhibition [3, 7]	growth inhibition [3, 8]	growth inhibition ([3]; at 50.0 µM)	growth inhibition [4, 7]	growth inhibition [4, 8]	growth inhibition ([4]; at 50.0 µM)	growth inhibition [5, 7]	growth inhibition [5, 8]	growth inhibition ([5]; at 50.0 µM)	growth inhibition [6, 7]	growth inhibition [6, 8]	growth inhibition ([6]; at 50.0 µM)
Oc1c(Cl)c(Cl)c2ncccc2c1Cl	14%	13%	55.8%	10%	13%	-8.8%	11%	15%	49%	4%	5%	-26.4%	5%	37%	48.6%	7%	12%	45.5%
O=C(O)CNc1ccc2c(c1)Cc1cc(Br)ccc1-2	19%	88% (active)	97.2% (active)	-1%	87% (active)	96.2% (active)	55%	98% (active)	97.9% (active)	-3%	59%	88.9% (active)	-1%	85% (active)	96.5% (active)	45%	96% (active)	97.7% (active)
c1cc[c]([Sn]([CH]2c3ccccc3-c3ccccc32)([CH]2c3ccccc3-c3ccccc32)[CH]2c3ccccc3-c3ccccc32)cc1	4%	0%	95.2% (active)	5%	2%	98% (active)	-1%	-4%	95.5% (active)	3%	6%	95% (active)	2%	-3%	97.3% (active)	4%	11%	96.3% (active)
N=Nc1c(OC(=O)Nc2ccccc2)[nH]c2ccccc12	-3%	67%	8.65%	20%	63%	-6.3%	-1%	69%	13.8%	9%	40%	63.9%	1%	84% (active)	31.9%	-3%	85% (active)	71.5% (active)
Cc1cc(C)nc(CCSS(=O)(=O)O)c1	-4%	5%	12.7%	-17%	2%	-0.95%	2%	6%	3.35%	-1%	-8%	0.65%	-1%	-6%	40.9%	12%	6%	5.85%
COc1ccc(C(c2ccc(N(C)C)cc2)c2ccc(N(C)C)cc2)cc1	97% (active)	85% (active)	93.5% (active)	98% (active)	88% (active)	93% (active)	99% (active)	89% (active)	94% (active)	98% (active)	85% (active)	41.6%	99% (active)	90% (active)	94.5% (active)	99% (active)	87% (active)	73.2% (active)
COC(=O)C12OCC34C(CC5C(C)C6=CC(=O)OC6=CC5(C)C3C(O)C1O)OC(=O)C(O)C24 (configuration not stated)	26%	84% (active)	89.7% (active)	30%	82% (active)	91.4% (active)	-18%	94% (active)	91% (active)	-6%	96% (active)	88.1% (active)	-2%	95% (active)	89.3% (active)	33%	93% (active)	81.3% (active)
O=C1O/C(=C\c2ccccc2)c2ccccc21	3%	66%	46.5%	-41%	20%	37.1%	1%	47%	47.6%	-4%	-1%	1.8%	40%	63%	54.5%	2%	50%	68.3%
CSc1c(S(C)=O)c2ccccc2n1C (configuration not stated)	20%	17%	-20.6%	22%	27%	-13.2%	12%	11%	-22.2%	25%	17%	-6.4%	3%	8%	-39.5%	27%	20%	-26.4%
CCCC(=O)Oc1ccc(OCc2ccccc2)cc1	-1%	55%	-23.8%	-1%	55%	-15.1%	0%	55%	1.6%	-3%	-15%	-41.8%	23%	77% (active)	75.2% (active)	0%	42%	-10.9%
[N-]=[N+]=Nc1c(C=O)c(=O)n(-c2ccccc2)c2ccccc12	8%	57%	67.2%	-1%	60%	80.4% (active)	-5%	47%	79% (active)	0%	29%	63.5%	-23%	26%	63.6%	6%	67%	68.7%
O=C(OCc1ccccc1)c1ccccc1Cl	3%	21%	50.4%	-3%	0%	14.1%	2%	14%	40.2%	4%	-11%	-18.6%	10%	19%	30.9%	3%	14%	82.8% (active)
Cc1[nH]nc(C(=O)OC(C)C)c1N=NN(C)C	-65%	94% (active)	98.2% (active)	-43%	98% (active)	98.7% (active)	-46%	96% (active)	96.2% (active)	-69%	97% (active)	97.3% (active)	-64%	95% (active)	98.3% (active)	-115%	95% (active)	98.7% (active)
O=C(O)c1ccccc1-c1c2cc([N+](=O)[O-])c(=O)c(Br)c-2oc2c(Br)c(O)c([N+](=O)[O-])cc12	27%	91% (active)	77.5% (active)	29%	93% (active)	82.1% (active)	25%	66%	62%	34%	66%	88.5% (active)	32%	75% (active)	66.5%	42%	96% (active)	72.1% (active)
CCCC(O)CNCc1ccc(N(C)C)cc1 (configuration not stated)	-2%	7%	30.1%	-3%	6%	-4.1%	-3%	-29%	75.6% (active)	6%	3%	63.9%	-1%	5%	46.7%	-17%	16%	41.8%
COc1ccc2c(C#N)cc3c(c[n+](C)c4ccccc34)c2c1	25%	78% (active)	92% (active)	13%	58%	86.4% (active)	19%	71% (active)	87.8% (active)	15%	48%	80.7% (active)	-2%	65%	78% (active)	21%	83% (active)	92% (active)
CCCC(=O)Oc1ccc([N+](=O)[O-])cc1	4%	23%	28.4%	2%	13%	29%	-1%	8%	11.1%	2%	6%	34.9%	4%	12%	4.5%	4%	13%	13.1%
CC(C)C(=O)/C=C/c1ccc(Cl)cc1Cl	-8%	46%	69.8%	-10%	48%	71.8% (active)	-16%	31%	69.6%	12%	36%	52.5%	-32%	54%	69.4%	-5%	48%	40.3%
CC(C)C(=O)[O][Bi]([c]1ccccc1)[c]1ccccc1	13%	92% (active)	82% (active)	7%	78% (active)	87.2% (active)	-32%	93% (active)	87.5% (active)	9%	90% (active)	85.6% (active)	11%	93% (active)	84.5% (active)	15%	88% (active)	91% (active)
